Assay results as given in PubChem BioAssay (NCATS).
Several values for one entry are separate records, joined by “and”; a condition that tells them apart may be missing. Identical values can stand only once. Results filed as inconclusive are left out. A number with no mark means an inactive call. Activity calls are given as the source filed them. The call rests on the fitted dose curve; in most records, active means well fitted inhibition curve with a large enough effect; inconclusive means small, poorly fitted or top-dose-only effect; inactive means flat fitted curve, though single readings scatter.
On the % scale 0 is the no-effect control and ±100 the full control effect; potency means the concentration at half of the fitted maximal effect.

These compounds were tested on CRL-7250 (assay: Cytotoxic Profiling of Annotated Libraries Using Quantitative High-Throughput Screening (AID 1296008; further: nearly all actives have a fitted effect of over 60% in size)). Settings: Five cell lines viability, CellTiter-Glo ATP luminescence, 48-72 h; max response: hits give low values.
Method in brief: (§1)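 Cytotoxicity was measured as CellTiter-Glo ATP luminescence, read after 10 min at room temperature. Compound treatment of the cells lasted 48 or 72 hr at 37 degrees Celsius in a qHTS format.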
In the case of `C=C(C)C1CC(O)C(C)C12CC(O)C1(C)OC1C2O` (stereo not drawn), the Potency was 2.59 µM (active). For `CC(=O)O[C@@]12CO[C@@H]1C[C@H](O)[C@@]1(C)C(=O)[C@H](O)C3=C(C)[C@@H](OC(=O)[C@H](O)[C@@H](NC(=O)OC(C)(C)C)c4ccccc4)C[C@@](O)([C@@H](OC(=O)c4ccccc4)C12)C3(C)C` (stereo partly drawn), the Potency was 0.005 µM (active). In the case of `Cc1c(C(=O)Nc2ccc(N3CCC(N4CCOCC4)CC3)c(C#N)c2)cnn1-c1ccc(Cl)cc1`, the Potency was 1.16 µM (active). With `CC(C)c1cc(-c2ccc(F)c3ccccc23)nc(N)n1` the max response was 2.23%. `C/C=C(/C)C(=O)O[C@@H]1C[C@@H](OC(=O)CC(C)C)C2(C)C3C(=O)C=C(C)C2C3C1(C)C` (stereo partly drawn) showed a max response of 0.438%.

Each compound was assayed on KB-3-1 in the same assay as above. Settings: Five cell lines viability, CellTiter-Glo ATP luminescence, 48-72 h; max response: hits give low values.
Method in brief: as §1
`Fc1ccc(N2CCCCC2)c(NC(=S)c2ccncc2)c1` showed a max response of -9.62%. `O=C(Nc1ccccc1Br)NC1CCN(c2ccc(C(F)(F)F)cn2)C1` (stereo not drawn) was tested, and the max response was -16.5%. For `OC[C@H]1O[C@@H](OC/C=C/c2ccc(O)cc2)[C@H](O)[C@@H](O)[C@@H]1O`, the max response was -4.8%. `CC(C)=CCC/C(C)=C/COCC1OC(n2ccc(=O)[nH]c2=O)C(O)C1O` (stereo not drawn) gave a max response of 7.71%. `COc1cccc(NCCC2(c3ccccc3)CC(C)(C)OC(C)(C)C2)c1` showed a max response of -14.2%. For `CNc1cccc(CCOc2ccc3c(c2)CN(CC(F)(F)F)C(=O)[C@H](CC(=O)O)C3)n1`, the max response was -2.45%. For `Clc1cccc(COc2cncc(N3CCNCC3)n2)c1`, the max response was -0.792%. `CCOc1cn(-c2ccc(F)cc2C)nc1C(=O)Nc1ccc(Oc2ccnc3cc(OC)c(OC)cc23)c(F)c1` was tested, and the max response was 5.26%. Compound `Nc1nccc(-c2c(-c3ccc(F)cc3)ncn2C2CCCCC2)n1` has a max response of -18.1%. `CCN1CCC[C@@H]1CNC(=O)c1ccc2c(c1)NC(=O)c1cccc(C)c1S2` was tested, and the outcome was “inactive”. For `O=C(Cc1c(F)cccc1F)Nc1cc(OCc2ccc(Cl)cc2)ccn1`, the outcome was “inactive”. With `CCCC(Nc1nc(-c2ccc(NC(=O)NCC)c(OC)c2)ncc1C)c1cccnc1` (stereo not drawn) the Potency was 0.146 µM (active). For `COc1ccc(S(=O)(=O)N2CCC[C@H]2C(=O)Nc2cc(C)cc(C)c2)cc1`, the outcome was “inactive”. `CC1(CO)CC2C(O)C3=C(CC(C)(O)C2C1)C(=O)OC3` (stereo not drawn) gave a max response of 9.13%. With `CCN(c1cc(-c2ccc(CN3CCOCC3)cc2)cc(C(=O)NCc2c(C)cc(C)[nH]c2=O)c1C)C1CCOCC1` the max response was -1.86%. In the case of `COc1ccnc(CS(=O)c2nc3cc(OC(F)F)ccc3[nH]2)c1OC` (stereo not drawn), the max response was -2.25% and -1.6%. `O=C(c1c(F)ccc(NS(=O)(=O)N2CC[C@@H](F)C2)c1F)c1c[nH]c2ncc(-c3cnc(C4CC4)nc3)cc12` showed a max response of -23.7%. `O=C(CNC(=O)c1cccc(C(F)(F)F)c1)N[C@@H]1CCN(Cc2ccc(Cl)cc2)C1` gave a max response of -17%. `C=C(C(=O)OC[C@H]1O[C@@H](OC(=O)/C=C/c2ccccc2)[C@H](O)[C@@H](O)[C@@H]1O)C(O)CO` (stereo partly drawn) gave a max response of -8.71%. With `O=C(NCCN1CCC(n2c(=O)[nH]c3ccccc32)CC1)c1cc2cc(F)ccc2[nH]1` the max response was 1.32%. In the case of `CC1(C)SCCN(S(=O)(=O)c2ccc(Oc3ccncc3)cc2)[C@H]1C(=O)NO`, the max response was -10.1%. Compound `COc1ccccc1C(=O)Nc1cc2c(cc1N1CCCC1)n(C)c(=O)n2C` has a max response of -11.6%. Compound `CC1=CC2/C=C(\C)CCC3OC(C)(C)OC3CCC(=O)C23C(=O)NC(CC(C)C)C3C1C` (stereo not drawn) has a max response of 3.72%. `COc1ccc2nc3n[nH]c(C)c3c(NCCOCCO)c2c1` showed a max response of 2.11%. For `CO[C@@H]1CC(OC2CCC3(C)C(CCC45CCC(C6=CC(=O)OC6)C(C)(CCC43)C5=O)C2)O[C@H](C)[C@@H]1O[C@@H]1O[C@H](CO[C@@H]2O[C@H](CO)[C@@H](O)[C@H](O)[C@H]2O)[C@@H](O)[C@H](O)[C@H]1O` (stereo partly drawn), the Potency was 3.48 µM (active). `CCCSc1nc(N[C@@H]2C[C@H]2c2ccc(F)c(F)c2)c2nnn([C@@H]3C[C@H](OCCO)[C@@H](O)[C@H]3O)c2n1` was tested, and the max response was -26.6%. For `Cc1cc(C)c2c(c1)C(N(Cc1cc(C(F)(F)F)cc(C(F)(F)F)c1)c1nnn(C)n1)CCCN2CC1CCC(C(=O)O)CC1` (stereo not drawn), the Potency was 14.6 µM (active). `CC(=O)O[C@H]1[C@H](O)C[C@@]2(C)C(CC[C@]3(C)C2CC=C2C4CC(C)(C)CC[C@]4(C(=O)O)CC[C@]23C)C1(C)C` (stereo partly drawn) gave a max response of -19.6%. In the case of `CC1(NC(=O)c2ccc(C#Cc3cccc(F)c3)cn2)COC1`, the max response was -5.29%. In the case of `C/C=C/C=C/C=C/C(=O)O[C@@H]1C=C2COC(=O)[C@]2(O)[C@@]2(C)CCCC(C)(C)[C@H]12`, the max response was -0.753%. With `Cn1ccc(NC(=O)c2cc(Oc3ccc(C(=O)N4CCC4)c(F)c3)c3c(c2)OC(C)(C)C3)n1` the max response was 1.91%. `Cn1ncc2cc(-c3cnc(N)c(Cl)c3N3CCC4(CCNC4=O)CC3)ccc21` was tested, and the outcome was “inactive”. With `Cc1ccnn1-c1ccc(C(=O)N2CCN(S(=O)(=O)c3ccc(Cl)c(C(F)(F)F)c3)CC2)cc1` the max response was -18.8%. `C=C(C)C1CC(O)C(C)C12CC(O)C1(C)OC1C2O` (stereo not drawn) was tested, and the Potency was 3.66 µM (active). For `CC(=O)O[C@@]12CO[C@@H]1C[C@H](O)[C@@]1(C)C(=O)[C@H](O)C3=C(C)[C@@H](OC(=O)[C@H](O)[C@@H](NC(=O)OC(C)(C)C)c4ccccc4)C[C@@](O)([C@@H](OC(=O)c4ccccc4)C12)C3(C)C` (stereo partly drawn), the Potency was 0.0036 µM (active). With `Cc1c(C(=O)Nc2ccc(N3CCC(N4CCOCC4)CC3)c(C#N)c2)cnn1-c1ccc(Cl)cc1` the Potency was 1.46 µM (active). `CC(C)c1cc(-c2ccc(F)c3ccccc23)nc(N)n1` was tested, and the max response was -2.32%. For `C/C=C(/C)C(=O)O[C@@H]1C[C@@H](OC(=O)CC(C)C)C2(C)C3C(=O)C=C(C)C2C3C1(C)C` (stereo partly drawn), the max response was 5.54%.
